Test results as given in the supplement of paper PMC11732987, “Enantioselective OTUD7B fragment discovery through chemoproteomics screening and high-throughput optimisation” (Communications Chemistry, 2025).
Values without a mark were called inactive.

How the values were obtained:
Experiment in all cases: log2 ratio of Biotin-Ahx-Ub-VS probe labelling (compound/DMSO); higher = less target engagement, active = hit call of the paper (q ≤ 0.05, log2 ratio ≤ -1)
Conditions in all cases: treatment time: 3 h
[1] = compound: CN(Cc1cccc(Br)c1)C(=O)CCl
Procedure, shortened: (§1)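 For activity-based profiling, 495 µg portions of HEK293T lysate in Tris/CHAPS/IGEPAL buffer with protease inhibitors were treated in triplicate with compound at 50 or 200 µM or with DMSO for 3 h. A 1 h incubation with Biotin-Ahx-Ub-VS (0.5 µM final) followed, then NeutrAvidin enrichment, LysC and trypsin digestion and diaPASEF LC-MS/MS. The compound/DMSO base-two log ratios were averaged from median-normalised label-free quantities using an unpaired t-test. Proteins needed at least 2 unique peptides to be included.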

[2] = compound: CN(Cc1ccccc1)C(=O)CCl
Procedure, shortened: as §1

[3] = compound: COc1ccc(CN(C)C(=O)CCl)cc1
Procedure, shortened: as §1

[4] = compound: COc1cccc(CN(CCCc2ccccc2)C(=O)CCl)c1
Procedure, shortened: as §1

[5] = compound: ClCC(=O)N1CCc2cc(Cl)c(Cl)cc2C1
Procedure, shortened: as §1

[6] = compound: ClCC(=O)N1CCc2nc(ncc2C1)-c1ccccc1
Procedure, shortened: as §1

[7] = compound: ClCC(=O)N1CCc2nocc2C1
Procedure, shortened: as §1

[8] = compound: ClCC(=O)N1CCc2scc(Br)c2C1
Procedure, shortened: as §1

[9] = compound: ClCC(=O)NC(C1CCCC1)c1cccs1
Procedure, shortened: as §1

[10] = compound: ClCC(=O)NC1CCCc2ccccc12
Procedure, shortened: as §1

[11] = compound: ClCC(=O)NC1CCOc2ccc(Cl)cc12
Procedure, shortened: as §1

[12] = compound: ClCC(=O)NC1CCSc2ccccc12
Procedure, shortened: as §1

[13] = compound: ClCC(=O)N[C@H]1CCCc2ccccc12
Procedure, shortened: as §1

[14] = compound: Fc1ccc(N2CCN(c3nc4c(CN(C(CCl)=O)CC4)cn3)CC2)cc1.Cl.Cl
Procedure, shortened: as §1

UniProt Q9UPU5, sequence (Q9UPU5 whole entry): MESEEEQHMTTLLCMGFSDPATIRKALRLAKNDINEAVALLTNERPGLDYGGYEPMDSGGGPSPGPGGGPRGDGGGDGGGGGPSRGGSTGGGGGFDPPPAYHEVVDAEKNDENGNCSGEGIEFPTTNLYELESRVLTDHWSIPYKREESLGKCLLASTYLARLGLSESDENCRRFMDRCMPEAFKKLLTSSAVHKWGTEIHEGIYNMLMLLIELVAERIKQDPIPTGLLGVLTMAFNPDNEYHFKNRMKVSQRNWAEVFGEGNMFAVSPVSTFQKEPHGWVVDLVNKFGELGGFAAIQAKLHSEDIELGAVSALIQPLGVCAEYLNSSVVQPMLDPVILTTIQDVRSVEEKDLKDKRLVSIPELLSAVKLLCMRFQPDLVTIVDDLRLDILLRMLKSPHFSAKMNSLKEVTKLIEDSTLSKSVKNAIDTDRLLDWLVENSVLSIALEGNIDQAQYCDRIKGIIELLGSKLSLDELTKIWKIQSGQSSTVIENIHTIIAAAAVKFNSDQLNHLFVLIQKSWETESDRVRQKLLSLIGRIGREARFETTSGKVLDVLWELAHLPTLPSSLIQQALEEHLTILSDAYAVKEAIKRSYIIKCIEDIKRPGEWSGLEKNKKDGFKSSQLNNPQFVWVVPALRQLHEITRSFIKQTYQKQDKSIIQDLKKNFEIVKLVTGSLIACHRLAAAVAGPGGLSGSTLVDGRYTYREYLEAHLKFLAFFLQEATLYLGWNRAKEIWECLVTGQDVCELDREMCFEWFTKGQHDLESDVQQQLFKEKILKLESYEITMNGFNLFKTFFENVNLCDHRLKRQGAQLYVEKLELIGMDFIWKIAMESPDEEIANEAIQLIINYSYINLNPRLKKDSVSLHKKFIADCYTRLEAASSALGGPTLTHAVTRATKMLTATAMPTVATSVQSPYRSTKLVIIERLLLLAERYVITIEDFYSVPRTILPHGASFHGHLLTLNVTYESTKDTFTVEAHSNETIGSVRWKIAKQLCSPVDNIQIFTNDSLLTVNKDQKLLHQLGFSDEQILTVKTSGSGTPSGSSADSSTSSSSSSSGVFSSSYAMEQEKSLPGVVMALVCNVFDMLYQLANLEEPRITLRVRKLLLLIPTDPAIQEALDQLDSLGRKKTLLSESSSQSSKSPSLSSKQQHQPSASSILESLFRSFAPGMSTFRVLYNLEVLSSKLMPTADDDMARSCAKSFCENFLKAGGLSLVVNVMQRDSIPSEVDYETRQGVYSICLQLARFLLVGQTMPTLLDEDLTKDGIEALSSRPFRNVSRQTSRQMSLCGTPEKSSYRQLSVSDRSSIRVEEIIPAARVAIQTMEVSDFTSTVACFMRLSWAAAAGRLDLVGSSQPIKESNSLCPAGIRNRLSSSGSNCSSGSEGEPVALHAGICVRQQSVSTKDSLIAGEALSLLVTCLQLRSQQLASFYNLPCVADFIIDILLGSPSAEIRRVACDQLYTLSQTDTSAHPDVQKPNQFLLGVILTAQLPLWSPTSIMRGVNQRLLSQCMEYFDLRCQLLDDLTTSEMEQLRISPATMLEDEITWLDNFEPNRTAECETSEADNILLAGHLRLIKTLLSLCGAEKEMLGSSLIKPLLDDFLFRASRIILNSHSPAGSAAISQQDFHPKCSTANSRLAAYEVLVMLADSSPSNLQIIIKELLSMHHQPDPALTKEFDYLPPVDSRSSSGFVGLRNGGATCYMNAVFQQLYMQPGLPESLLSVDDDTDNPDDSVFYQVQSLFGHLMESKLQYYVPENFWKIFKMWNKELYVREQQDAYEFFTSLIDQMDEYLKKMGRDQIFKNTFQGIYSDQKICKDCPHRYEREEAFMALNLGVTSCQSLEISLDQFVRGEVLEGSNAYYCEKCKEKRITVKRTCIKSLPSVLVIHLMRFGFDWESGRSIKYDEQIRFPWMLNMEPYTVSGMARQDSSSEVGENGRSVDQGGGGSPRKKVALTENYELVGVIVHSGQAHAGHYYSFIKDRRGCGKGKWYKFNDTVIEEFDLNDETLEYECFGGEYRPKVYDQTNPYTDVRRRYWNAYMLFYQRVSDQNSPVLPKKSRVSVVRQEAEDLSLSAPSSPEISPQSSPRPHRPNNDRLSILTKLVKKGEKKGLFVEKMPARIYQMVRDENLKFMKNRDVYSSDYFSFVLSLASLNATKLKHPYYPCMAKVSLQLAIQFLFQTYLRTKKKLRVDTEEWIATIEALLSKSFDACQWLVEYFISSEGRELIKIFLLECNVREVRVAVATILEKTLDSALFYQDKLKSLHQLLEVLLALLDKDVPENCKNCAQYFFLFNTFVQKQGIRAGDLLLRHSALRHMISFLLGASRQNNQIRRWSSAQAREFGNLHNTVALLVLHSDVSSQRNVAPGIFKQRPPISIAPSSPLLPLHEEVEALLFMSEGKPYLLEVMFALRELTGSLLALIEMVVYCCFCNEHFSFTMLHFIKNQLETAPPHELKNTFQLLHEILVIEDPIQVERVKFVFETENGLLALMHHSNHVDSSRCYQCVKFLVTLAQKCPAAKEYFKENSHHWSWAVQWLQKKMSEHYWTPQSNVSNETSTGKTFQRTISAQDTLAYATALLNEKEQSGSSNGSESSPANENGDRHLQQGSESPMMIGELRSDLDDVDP
UniProt Q93008, sequence (Q93008 whole entry): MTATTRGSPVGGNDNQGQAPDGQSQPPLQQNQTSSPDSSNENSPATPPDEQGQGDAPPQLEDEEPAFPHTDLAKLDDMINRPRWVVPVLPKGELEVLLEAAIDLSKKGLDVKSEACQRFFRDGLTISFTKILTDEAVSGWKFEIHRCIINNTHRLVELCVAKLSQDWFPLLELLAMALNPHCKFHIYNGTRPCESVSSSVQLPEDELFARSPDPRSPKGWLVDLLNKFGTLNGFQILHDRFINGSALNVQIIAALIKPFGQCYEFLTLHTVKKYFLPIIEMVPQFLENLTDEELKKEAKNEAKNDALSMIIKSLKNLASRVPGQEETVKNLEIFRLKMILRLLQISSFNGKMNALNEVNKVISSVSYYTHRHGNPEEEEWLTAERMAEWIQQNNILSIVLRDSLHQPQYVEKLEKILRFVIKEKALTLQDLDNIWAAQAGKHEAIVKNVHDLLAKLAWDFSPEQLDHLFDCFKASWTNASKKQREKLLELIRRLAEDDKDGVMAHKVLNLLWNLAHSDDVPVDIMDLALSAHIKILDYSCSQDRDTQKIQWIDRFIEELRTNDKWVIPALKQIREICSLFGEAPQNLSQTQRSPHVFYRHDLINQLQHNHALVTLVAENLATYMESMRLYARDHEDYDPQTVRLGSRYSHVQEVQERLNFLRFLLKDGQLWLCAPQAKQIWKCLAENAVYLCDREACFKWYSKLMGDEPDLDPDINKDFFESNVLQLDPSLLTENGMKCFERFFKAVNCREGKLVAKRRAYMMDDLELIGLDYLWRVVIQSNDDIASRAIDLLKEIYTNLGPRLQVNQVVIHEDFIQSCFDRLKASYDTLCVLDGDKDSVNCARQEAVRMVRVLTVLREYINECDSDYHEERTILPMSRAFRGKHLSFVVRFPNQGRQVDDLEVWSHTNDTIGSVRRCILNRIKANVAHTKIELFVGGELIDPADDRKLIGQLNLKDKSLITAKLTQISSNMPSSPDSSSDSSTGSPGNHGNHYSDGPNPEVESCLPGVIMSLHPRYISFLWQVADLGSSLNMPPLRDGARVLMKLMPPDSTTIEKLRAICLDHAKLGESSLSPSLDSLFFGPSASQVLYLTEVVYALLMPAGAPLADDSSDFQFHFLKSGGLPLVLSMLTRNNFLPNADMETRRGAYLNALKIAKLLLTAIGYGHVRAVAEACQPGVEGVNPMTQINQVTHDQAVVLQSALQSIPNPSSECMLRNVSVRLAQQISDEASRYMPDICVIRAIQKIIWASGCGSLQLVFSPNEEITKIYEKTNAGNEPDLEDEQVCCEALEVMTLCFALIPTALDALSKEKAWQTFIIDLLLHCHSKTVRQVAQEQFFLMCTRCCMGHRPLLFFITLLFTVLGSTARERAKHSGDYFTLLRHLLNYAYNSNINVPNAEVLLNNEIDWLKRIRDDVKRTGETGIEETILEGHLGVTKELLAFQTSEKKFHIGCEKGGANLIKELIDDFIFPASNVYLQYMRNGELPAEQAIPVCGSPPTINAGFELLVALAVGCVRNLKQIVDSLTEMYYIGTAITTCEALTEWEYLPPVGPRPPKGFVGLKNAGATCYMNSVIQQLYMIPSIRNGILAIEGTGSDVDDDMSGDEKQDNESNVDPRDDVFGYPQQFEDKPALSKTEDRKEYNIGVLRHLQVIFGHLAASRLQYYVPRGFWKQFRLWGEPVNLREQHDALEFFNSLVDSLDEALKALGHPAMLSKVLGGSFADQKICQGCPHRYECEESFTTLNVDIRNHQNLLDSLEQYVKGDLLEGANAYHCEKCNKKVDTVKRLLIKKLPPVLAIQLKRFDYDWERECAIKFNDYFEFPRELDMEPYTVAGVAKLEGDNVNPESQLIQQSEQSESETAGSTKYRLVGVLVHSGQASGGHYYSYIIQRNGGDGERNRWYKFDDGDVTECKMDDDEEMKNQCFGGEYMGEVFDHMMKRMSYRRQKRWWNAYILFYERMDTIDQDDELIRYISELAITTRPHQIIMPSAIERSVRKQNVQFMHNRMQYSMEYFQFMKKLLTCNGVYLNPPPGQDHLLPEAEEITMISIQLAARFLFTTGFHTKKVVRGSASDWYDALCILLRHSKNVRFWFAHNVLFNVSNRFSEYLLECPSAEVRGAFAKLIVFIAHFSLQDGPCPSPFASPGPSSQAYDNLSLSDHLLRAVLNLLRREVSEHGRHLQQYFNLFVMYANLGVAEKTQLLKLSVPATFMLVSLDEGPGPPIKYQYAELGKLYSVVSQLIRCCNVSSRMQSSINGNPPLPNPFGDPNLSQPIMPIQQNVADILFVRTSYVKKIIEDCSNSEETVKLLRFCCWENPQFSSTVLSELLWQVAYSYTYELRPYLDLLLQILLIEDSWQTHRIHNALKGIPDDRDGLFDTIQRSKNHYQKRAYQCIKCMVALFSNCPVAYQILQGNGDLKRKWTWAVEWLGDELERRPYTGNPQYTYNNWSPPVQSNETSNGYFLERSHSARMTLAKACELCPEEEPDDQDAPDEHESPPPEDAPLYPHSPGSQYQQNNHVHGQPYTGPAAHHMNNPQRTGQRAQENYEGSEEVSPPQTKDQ

Target | log2 ratio of Biotin-Ahx-Ub-VS probe labelling ([1]; compound concentration: 50uM) | log2 ratio of Biotin-Ahx-Ub-VS probe labelling ([1]; compound concentration: 200uM) | log2 ratio of Biotin-Ahx-Ub-VS probe labelling ([2]; compound concentration: 50uM) | log2 ratio of Biotin-Ahx-Ub-VS probe labelling ([2]; compound concentration: 200uM) | log2 ratio of Biotin-Ahx-Ub-VS probe labelling ([3]; compound concentration: 50uM) | log2 ratio of Biotin-Ahx-Ub-VS probe labelling ([3]; compound concentration: 200uM) | log2 ratio of Biotin-Ahx-Ub-VS probe labelling ([4]; compound concentration: 50uM) | log2 ratio of Biotin-Ahx-Ub-VS probe labelling ([4]; compound concentration: 200uM) | log2 ratio of Biotin-Ahx-Ub-VS probe labelling ([5]; compound concentration: 50uM) | log2 ratio of Biotin-Ahx-Ub-VS probe labelling ([5]; compound concentration: 200uM) | log2 ratio of Biotin-Ahx-Ub-VS probe labelling ([6]; compound concentration: 50uM) | log2 ratio of Biotin-Ahx-Ub-VS probe labelling ([6]; compound concentration: 200uM) | log2 ratio of Biotin-Ahx-Ub-VS probe labelling ([7]; compound concentration: 50uM) | log2 ratio of Biotin-Ahx-Ub-VS probe labelling ([7]; compound concentration: 200uM) | log2 ratio of Biotin-Ahx-Ub-VS probe labelling ([8]; compound concentration: 50uM) | log2 ratio of Biotin-Ahx-Ub-VS probe labelling ([8]; compound concentration: 200uM) | log2 ratio of Biotin-Ahx-Ub-VS probe labelling ([9]; compound concentration: 50uM) | log2 ratio of Biotin-Ahx-Ub-VS probe labelling ([9]; compound concentration: 200uM) | log2 ratio of Biotin-Ahx-Ub-VS probe labelling ([10]; compound concentration: 50uM) | log2 ratio of Biotin-Ahx-Ub-VS probe labelling ([10]; compound concentration: 200uM) | log2 ratio of Biotin-Ahx-Ub-VS probe labelling ([11]; compound concentration: 50uM) | log2 ratio of Biotin-Ahx-Ub-VS probe labelling ([11]; compound concentration: 200uM) | log2 ratio of Biotin-Ahx-Ub-VS probe labelling ([12]; compound concentration: 50uM) | log2 ratio of Biotin-Ahx-Ub-VS probe labelling ([12]; compound concentration: 200uM) | log2 ratio of Biotin-Ahx-Ub-VS probe labelling ([13]; compound concentration: 50uM) | log2 ratio of Biotin-Ahx-Ub-VS probe labelling ([13]; compound concentration: 200uM) | log2 ratio of Biotin-Ahx-Ub-VS probe labelling ([14]; compound concentration: 50uM) | log2 ratio of Biotin-Ahx-Ub-VS probe labelling ([14]; compound concentration: 200uM)
USP9X (UniProt Q93008) | -0.128 | -0.446 | -0.193 | -0.435 | -0.101 | -0.202 | -0.221 | -1.31 (active) | -0.225 | -1.96 (active) | 0.0933 | -0.622 | -0.15 | -0.284 | -0.229 | -1.13 (active) | -0.00568 | -0.248 | -0.0287 | -0.0252 | -0.131 | -0.237 | 0.0883 | -0.151 | 0.0465 | -0.214 | -0.231 | -1.53 (active)
USP16 (UniProt Q9Y5T5) | -0.307 | -1.27 (active) | -0.434 | -0.669 | -0.00981 | -0.105 | -0.312 | -0.936 | -0.694 | -0.189 | -0.0935 | -1.62 (active) | -0.0383 | -0.326 | -0.507 | 0.00388 | -0.325 | -0.246 | -0.384 | -0.472 | -0.353 | -0.626 | -0.00515 | -0.114 | 0.221 | 0.339 | -0.277 | -0.62
COPS5 (UniProt Q92905) | 0.118 | -0.11 | -0.103 | 0.0593 | 0.00458 | -0.13 | -0.0338 | -0.0977 | -0.307 | -0.222 | -0.406 | 0.395 | -0.35 | 0.152 | -0.23 | -0.704 | 0.21 | -0.0541 | -0.103 | 0.0648 | -0.403 | -0.0328 | -0.0481 | 0.169 | -0.289 | -0.229 | -0.304 | 0.0806
UniProt P51784 | 0.019 | -0.0885 | -0.135 | -0.305 | -0.149 | -0.291 | -0.0998 | -0.339 | 0.125 | -0.807 | 0.0941 | -0.284 | -0.0884 | -0.403 | -0.0183 | -0.573 | 0.0513 | -0.0659 | 0.0554 | 0.032 | -0.0759 | -0.235 | 0.214 | -0.104 | 0.124 | -0.322 | 0.0256 | -1.01 (active)
UniProt Q9P2H5 | 0.0586 | -0.355 | -0.0969 | -0.154 | -0.301 | -0.182 | -0.114 | -0.29 | -0.263 | -0.82 | 0.133 | -0.449 | -0.415 | -0.273 | -0.192 | -0.595 | 0.156 | 0.0366 | -0.0608 | 0.0712 | -0.42 | -0.205 | 0.0602 | -0.0405 | -0.178 | -0.0371 | -0.262 | -1.08 (active)
USP24 (UniProt Q9UPU5) | -0.487 | -1.48 (active) | -0.374 | -0.994 | -0.209 | -0.569 | -0.878 | -1.68 (active) | -0.754 | -2.35 (active) | -0.355 | -1.41 (active) | -0.201 | -0.568 | -1.1 (active) | -2.46 (active) | -0.0604 | -0.635 | -0.0627 | -0.259 | -0.0337 | -0.691 | 0.0214 | -0.445 | 0.184 | -0.614 | -0.726 | -2.07 (active)
UCHL3 (UniProt P15374) | -0.149 | -0.181 | -0.409 | -0.314 | -0.297 | -0.108 | -0.15 | -0.296 | -0.0194 | -0.59 | -0.0966 | -0.705 | -0.331 | -0.399 | -1.73 (active) | -4.16 (active) | -0.0539 | -0.088 | -0.203 | 0.0177 | -0.519 | -0.27 | -0.0871 | -0.294 | -0.224 | -0.372 | -1.23 (active) | -4.19 (active)
USP25 (UniProt Q9UHP3) | 0.514 | -1.46 (active) | -0.138 | -0.338 | -0.545 | -0.345 | 0.265 | -0.358 | 0.409 | -0.517 | -0.562 | 0.332 | -0.946 | -0.711 | 0.621 | -0.242 | -0.129 | -0.557 | -0.808 | 0.0737 | 0.221 | 0.509 | -0.0574 | -0.126 | -0.809 | -1.97 (active) | 0.382 | -1.03
